The values that follow come from PMC7862700, “An all-to-all approach to the identification of sequence-specific readers for epigenetic DNA modifications on cytosine”.

Holding throughout (experiment): DAPPL (digital affinity profiling via proximity ligation, sequencing); 10 mM Tris-HCl pH 7.5, 50 mM NaCl, 1 mM DTT, 4% glycerol, room temperature, 30 min; GST-TFs on glutathione beads, 16-mer random dsDNA library, 0.1% formaldehyde crosslink after washing; high values mean tight binding
One experiment addresses T1, FLI1 (Homo sapiens, UniProt Q01543 1-452).
T1 sequence: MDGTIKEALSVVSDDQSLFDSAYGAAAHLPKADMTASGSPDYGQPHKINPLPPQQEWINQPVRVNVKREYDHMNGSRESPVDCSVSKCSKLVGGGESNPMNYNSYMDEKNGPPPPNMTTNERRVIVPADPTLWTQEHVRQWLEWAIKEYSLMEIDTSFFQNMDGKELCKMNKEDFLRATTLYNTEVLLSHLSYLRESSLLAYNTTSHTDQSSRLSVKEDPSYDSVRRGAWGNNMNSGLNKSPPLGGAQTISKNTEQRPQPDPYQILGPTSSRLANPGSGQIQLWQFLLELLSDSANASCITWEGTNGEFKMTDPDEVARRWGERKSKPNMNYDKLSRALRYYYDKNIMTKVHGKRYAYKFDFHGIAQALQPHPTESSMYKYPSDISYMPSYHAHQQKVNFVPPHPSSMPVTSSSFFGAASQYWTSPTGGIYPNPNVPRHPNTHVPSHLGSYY
The following applies: protein: recombinant; tags: N-terminal GST; dsDNA, one strand shown. A digest of the protocol:
(§1)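 In yeast, human transcription factors were expressed with a GST fusion, then pulled down on glutathione beads and given DNA barcodes. Pooled with a tag-only sample, they were exposed to 200 nmole of a 16-mer random double-stranded DNA library (Tris/NaCl/DTT/glycerol buffer, room temperature, 30 min), washed, crosslinked with 0.1% formaldehyde, proximity-ligated using BsaI/T4 ligase for 1 h at 37 °C, PCR-amplified and read on an Illumina NextSeq500. Each hexamer's frequency of reads for a factor, divided by the matching frequency for the tag-only sample, gives the binding signal.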

Another experiment concerns the target T2, ELK1 (Homo sapiens, UniProt P19419 1-428).
T2 sequence: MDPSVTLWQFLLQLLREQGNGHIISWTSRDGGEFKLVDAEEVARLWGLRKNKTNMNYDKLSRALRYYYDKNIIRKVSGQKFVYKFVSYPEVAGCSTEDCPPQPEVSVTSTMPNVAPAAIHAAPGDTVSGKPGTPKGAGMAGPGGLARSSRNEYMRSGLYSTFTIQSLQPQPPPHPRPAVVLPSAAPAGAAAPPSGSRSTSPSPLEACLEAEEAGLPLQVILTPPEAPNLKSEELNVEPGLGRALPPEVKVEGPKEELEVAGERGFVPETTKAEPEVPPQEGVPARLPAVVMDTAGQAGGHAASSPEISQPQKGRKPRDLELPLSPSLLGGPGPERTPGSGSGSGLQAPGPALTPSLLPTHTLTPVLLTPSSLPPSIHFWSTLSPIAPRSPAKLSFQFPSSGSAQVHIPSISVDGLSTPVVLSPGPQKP
The following applies: protein: recombinant; tags: N-terminal GST; dsDNA, one strand shown. Summed up: as §1

The next experiment has as its target T3, GABPA (Homo sapiens, UniProt Q06546 1-454).
T3 sequence: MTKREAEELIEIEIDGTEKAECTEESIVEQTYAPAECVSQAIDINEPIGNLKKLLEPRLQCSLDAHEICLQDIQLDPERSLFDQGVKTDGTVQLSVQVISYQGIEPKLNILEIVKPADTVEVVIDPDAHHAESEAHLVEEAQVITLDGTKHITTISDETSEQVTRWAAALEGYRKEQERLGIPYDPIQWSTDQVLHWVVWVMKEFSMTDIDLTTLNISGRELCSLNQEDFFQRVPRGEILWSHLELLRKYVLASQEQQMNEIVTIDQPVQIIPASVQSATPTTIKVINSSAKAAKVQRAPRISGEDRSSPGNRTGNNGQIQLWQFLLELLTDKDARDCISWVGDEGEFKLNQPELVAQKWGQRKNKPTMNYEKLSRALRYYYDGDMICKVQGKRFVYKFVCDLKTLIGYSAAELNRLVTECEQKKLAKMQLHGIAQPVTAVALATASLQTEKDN
The settings on record: protein: recombinant; tags: N-terminal GST; dsDNA, one strand shown. Summed up: as §1

The next experiment has as its target T4, ERG (Homo sapiens, UniProt P11308 1-479).
T4 sequence: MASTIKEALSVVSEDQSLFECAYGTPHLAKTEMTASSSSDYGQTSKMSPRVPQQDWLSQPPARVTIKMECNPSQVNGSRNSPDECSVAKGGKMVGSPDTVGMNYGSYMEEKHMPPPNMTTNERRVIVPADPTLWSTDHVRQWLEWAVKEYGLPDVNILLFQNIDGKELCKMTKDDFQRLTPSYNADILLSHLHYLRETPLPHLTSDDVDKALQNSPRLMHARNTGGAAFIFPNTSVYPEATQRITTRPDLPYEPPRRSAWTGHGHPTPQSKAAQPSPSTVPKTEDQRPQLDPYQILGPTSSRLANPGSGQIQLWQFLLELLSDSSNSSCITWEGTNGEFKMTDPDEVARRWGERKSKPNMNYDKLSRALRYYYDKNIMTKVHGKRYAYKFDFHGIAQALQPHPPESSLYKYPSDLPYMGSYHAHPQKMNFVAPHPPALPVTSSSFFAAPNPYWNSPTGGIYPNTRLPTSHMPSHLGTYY
The settings on record: protein: recombinant; tags: N-terminal GST; dsDNA, one strand shown. Summed up: as §1

For the next experiment, the target named is ELF1 (Homo sapiens, UniProt P32519 1-619). The settings on record: protein: recombinant; tags: N-terminal GST; dsDNA, one strand shown. Summed up: as §1
The target of a further experiment is T5, EHF (Homo sapiens, UniProt Q9NZC4 1-300).
T5 sequence: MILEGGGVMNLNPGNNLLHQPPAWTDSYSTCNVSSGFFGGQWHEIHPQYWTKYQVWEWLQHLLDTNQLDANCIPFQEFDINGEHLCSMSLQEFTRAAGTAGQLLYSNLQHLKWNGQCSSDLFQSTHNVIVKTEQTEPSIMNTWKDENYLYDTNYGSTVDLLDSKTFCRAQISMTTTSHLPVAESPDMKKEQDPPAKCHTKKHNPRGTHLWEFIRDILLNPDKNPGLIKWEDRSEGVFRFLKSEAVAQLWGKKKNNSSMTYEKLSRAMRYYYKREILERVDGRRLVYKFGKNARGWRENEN
The following applies: protein: recombinant; tags: N-terminal GST; dsDNA, one strand shown. A digest of the protocol: as §1

In the next experiment the target is SPI1 (Homo sapiens, UniProt P17947 1-270). The settings on record: protein: recombinant; tags: N-terminal GST; dsDNA, one strand shown. A digest of the protocol:
as §1

A further experiment has as its target SPIB (Homo sapiens, UniProt Q01892 1-262). The settings on record: protein: recombinant; tags: N-terminal GST; dsDNA, one strand shown. A digest of the protocol: as §1
A further experiment concerns the target T6, ELK3 (Homo sapiens, UniProt P41970 1-407).
T6 sequence: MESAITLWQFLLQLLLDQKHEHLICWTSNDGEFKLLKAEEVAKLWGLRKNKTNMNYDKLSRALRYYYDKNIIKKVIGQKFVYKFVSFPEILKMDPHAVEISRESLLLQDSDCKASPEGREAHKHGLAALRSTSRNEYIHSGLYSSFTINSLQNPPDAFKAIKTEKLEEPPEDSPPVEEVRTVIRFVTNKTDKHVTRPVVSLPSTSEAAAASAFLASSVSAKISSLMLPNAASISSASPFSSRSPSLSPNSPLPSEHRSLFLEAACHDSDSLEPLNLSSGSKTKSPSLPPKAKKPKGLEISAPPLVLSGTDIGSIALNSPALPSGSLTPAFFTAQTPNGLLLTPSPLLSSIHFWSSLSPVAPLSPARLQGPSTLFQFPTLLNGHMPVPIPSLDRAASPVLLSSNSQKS
The settings on record: protein: recombinant; tags: N-terminal GST; dsDNA, one strand shown. Summed up: as §1

For the next experiment, the target named is T7, FEV (Homo sapiens, UniProt Q99581 1-238).
T7 sequence: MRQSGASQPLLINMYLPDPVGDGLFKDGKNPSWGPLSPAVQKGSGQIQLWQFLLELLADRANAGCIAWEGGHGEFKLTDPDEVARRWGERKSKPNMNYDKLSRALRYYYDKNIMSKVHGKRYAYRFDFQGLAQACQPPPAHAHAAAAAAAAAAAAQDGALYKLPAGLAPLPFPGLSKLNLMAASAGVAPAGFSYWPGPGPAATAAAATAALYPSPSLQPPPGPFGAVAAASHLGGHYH
The following applies: protein: recombinant; tags: N-terminal GST; dsDNA, one strand shown. A digest of the protocol: as §1

The target of a further experiment is ETV5 (Homo sapiens, UniProt P41161 1-510). The following applies: protein: recombinant; tags: N-terminal GST; dsDNA, one strand shown. A digest of the protocol: as §1
The next experiment addresses HSF1 (Homo sapiens, UniProt Q00613 1-529). The settings on record: protein: recombinant; tags: N-terminal GST; chain copies: 3; dsDNA, one strand shown. A digest of the protocol: as §1
In the next experiment the target is T8, SPIC (Homo sapiens, UniProt Q8N5J4 1-248).
T8 sequence: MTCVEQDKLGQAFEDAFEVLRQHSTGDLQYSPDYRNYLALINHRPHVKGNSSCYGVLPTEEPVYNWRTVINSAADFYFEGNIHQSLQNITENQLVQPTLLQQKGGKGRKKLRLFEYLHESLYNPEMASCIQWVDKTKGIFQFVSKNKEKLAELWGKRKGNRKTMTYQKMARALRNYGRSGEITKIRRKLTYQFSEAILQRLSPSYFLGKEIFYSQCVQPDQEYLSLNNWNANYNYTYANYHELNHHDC
The settings on record: protein: recombinant; tags: N-terminal GST; dsDNA, one strand shown. Summed up:
as §1

A further experiment has as its target ELF4 (Homo sapiens, UniProt Q99607 1-663). The settings on record: protein: recombinant; tags: N-terminal GST; dsDNA, one strand shown. Summed up:
as §1

The target in a further experiment is T9, ELK4 (Homo sapiens, UniProt P28324-2 1-405).
T9 sequence: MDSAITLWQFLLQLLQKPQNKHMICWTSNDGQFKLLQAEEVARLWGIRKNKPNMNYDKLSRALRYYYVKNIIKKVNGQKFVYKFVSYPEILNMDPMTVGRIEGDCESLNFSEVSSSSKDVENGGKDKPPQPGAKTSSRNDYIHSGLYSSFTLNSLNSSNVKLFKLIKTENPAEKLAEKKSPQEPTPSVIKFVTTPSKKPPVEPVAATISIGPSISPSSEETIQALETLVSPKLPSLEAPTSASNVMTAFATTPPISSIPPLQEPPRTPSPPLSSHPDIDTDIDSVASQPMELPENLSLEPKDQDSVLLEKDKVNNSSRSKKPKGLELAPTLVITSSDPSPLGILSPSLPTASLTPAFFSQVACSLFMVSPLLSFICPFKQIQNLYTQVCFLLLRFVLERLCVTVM
The settings on record: protein: recombinant; tags: N-terminal GST; dsDNA, one strand shown. Summed up: as §1

A further experiment addresses T10, ETV2 (Homo sapiens, UniProt O00321 1-342).
T10 sequence: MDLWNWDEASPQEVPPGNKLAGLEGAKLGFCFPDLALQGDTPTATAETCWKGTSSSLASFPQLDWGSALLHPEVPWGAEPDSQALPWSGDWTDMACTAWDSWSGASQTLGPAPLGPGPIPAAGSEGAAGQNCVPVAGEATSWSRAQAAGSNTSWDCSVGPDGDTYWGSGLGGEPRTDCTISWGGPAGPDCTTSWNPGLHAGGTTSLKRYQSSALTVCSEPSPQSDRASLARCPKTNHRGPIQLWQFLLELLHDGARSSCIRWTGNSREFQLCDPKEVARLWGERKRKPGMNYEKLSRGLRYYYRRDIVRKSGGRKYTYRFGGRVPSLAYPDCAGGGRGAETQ
The following applies: protein: recombinant; tags: N-terminal GST; dsDNA, one strand shown. A digest of the protocol: as §1

In another experiment the target is T11, ELF3 (Homo sapiens, UniProt P78545 1-371).
T11 sequence: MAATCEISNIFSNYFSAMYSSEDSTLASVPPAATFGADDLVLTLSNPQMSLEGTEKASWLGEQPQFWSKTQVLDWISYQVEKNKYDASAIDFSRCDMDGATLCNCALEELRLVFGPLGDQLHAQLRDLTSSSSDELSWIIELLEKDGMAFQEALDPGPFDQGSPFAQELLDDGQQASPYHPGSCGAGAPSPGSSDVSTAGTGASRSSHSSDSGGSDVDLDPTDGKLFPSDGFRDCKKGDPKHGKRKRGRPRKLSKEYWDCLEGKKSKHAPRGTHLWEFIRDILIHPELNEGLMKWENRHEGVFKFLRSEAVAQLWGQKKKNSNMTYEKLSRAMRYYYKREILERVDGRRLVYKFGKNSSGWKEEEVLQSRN
The settings on record: protein: recombinant; tags: N-terminal GST; dsDNA, one strand shown. Summed up:
as §1

The target of another experiment is CRX (Homo sapiens, UniProt O43186 1-299). The following applies: protein: recombinant; tags: N-terminal GST; dsDNA, one strand shown. Summed up: as §1
Another experiment concerns the target ETV1 (Homo sapiens, UniProt P50549 1-477). The following applies: protein: recombinant; tags: N-terminal GST; dsDNA, one strand shown. A digest of the protocol: as §1

Sequence of ETV1 (P50549 whole entry): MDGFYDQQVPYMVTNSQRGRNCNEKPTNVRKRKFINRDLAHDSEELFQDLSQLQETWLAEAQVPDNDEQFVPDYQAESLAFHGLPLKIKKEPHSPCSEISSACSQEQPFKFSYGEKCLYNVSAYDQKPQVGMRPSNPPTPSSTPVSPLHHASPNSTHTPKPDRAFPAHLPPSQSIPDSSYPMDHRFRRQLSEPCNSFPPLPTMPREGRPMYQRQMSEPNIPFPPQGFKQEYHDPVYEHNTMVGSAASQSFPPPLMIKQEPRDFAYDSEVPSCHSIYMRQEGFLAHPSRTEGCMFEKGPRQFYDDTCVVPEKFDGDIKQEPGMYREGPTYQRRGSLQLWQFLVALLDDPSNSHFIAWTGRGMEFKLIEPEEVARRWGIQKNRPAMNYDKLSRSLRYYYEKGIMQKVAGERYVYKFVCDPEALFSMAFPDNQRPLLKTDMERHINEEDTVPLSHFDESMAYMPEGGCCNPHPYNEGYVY
Sequence of HSF1 (Q00613 whole entry): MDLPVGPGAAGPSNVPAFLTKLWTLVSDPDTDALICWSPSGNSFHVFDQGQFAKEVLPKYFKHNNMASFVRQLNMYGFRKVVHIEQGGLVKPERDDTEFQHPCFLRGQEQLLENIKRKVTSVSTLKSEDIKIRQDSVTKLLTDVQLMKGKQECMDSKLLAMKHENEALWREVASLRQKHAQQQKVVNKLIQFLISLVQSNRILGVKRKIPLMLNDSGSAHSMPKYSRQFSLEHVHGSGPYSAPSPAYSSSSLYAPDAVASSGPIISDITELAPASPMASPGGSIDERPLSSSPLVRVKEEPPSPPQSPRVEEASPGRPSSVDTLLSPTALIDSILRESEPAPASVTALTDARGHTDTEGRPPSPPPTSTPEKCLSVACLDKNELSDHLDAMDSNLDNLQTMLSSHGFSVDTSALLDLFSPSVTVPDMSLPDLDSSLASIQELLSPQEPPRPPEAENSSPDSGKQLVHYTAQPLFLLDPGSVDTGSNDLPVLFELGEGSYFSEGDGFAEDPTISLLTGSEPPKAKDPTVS
Sequence of ELF1 (P32519 whole entry): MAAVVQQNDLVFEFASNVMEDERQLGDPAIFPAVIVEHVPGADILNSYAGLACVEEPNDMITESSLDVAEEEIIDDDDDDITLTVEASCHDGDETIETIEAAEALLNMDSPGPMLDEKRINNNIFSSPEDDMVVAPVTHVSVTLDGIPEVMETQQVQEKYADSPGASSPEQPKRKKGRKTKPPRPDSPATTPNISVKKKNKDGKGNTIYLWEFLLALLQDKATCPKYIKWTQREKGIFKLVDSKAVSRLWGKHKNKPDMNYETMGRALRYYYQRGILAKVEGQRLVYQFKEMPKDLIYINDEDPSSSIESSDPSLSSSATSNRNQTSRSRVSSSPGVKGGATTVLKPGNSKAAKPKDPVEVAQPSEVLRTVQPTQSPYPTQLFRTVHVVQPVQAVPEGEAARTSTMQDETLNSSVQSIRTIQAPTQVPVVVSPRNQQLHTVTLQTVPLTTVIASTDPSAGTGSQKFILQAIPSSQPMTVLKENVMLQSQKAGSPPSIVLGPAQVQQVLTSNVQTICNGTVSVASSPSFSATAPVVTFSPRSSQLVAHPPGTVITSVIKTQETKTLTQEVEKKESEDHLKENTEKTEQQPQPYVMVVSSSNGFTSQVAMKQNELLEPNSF
Sequence of ELF4 (Q99607 whole entry): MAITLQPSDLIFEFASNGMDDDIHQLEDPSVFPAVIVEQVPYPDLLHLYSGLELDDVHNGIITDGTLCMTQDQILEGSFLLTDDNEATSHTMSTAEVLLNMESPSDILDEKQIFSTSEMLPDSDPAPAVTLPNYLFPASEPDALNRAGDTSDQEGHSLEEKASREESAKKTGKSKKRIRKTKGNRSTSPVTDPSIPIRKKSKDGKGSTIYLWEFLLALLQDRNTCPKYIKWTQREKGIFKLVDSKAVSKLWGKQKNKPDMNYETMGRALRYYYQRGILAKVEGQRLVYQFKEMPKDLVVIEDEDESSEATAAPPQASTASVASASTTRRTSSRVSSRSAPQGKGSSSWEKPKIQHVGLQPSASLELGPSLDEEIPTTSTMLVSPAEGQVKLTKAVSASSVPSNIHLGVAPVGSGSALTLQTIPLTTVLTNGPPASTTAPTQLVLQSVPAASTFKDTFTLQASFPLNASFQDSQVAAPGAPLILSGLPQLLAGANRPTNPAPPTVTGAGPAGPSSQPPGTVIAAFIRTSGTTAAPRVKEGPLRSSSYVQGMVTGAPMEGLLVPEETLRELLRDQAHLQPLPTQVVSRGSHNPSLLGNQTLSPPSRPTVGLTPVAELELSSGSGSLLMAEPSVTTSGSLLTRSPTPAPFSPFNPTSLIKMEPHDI
Sequence of ETV5 (P41161 whole entry): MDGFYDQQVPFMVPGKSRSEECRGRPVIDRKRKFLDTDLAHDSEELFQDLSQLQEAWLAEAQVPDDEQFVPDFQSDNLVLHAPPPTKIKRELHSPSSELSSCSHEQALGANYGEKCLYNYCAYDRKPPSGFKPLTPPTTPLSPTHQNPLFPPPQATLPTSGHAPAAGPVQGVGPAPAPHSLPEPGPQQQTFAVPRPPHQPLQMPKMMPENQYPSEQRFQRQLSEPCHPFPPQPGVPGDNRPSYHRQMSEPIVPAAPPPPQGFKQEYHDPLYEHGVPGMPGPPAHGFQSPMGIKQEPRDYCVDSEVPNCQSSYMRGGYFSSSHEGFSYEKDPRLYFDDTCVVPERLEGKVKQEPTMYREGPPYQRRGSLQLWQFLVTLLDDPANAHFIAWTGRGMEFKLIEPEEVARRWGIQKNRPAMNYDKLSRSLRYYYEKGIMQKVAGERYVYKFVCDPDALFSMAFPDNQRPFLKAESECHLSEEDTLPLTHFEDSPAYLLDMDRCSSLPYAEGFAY
Sequence of SPIB (Q01892 whole entry): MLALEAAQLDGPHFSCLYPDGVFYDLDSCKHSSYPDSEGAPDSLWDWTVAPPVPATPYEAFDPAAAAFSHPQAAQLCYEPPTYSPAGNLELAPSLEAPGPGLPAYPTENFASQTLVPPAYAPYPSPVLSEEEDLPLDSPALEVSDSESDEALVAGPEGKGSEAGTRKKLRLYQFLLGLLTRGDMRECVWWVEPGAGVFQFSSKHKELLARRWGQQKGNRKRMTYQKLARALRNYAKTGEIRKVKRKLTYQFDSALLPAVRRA
Sequence of CRX (O43186 whole entry): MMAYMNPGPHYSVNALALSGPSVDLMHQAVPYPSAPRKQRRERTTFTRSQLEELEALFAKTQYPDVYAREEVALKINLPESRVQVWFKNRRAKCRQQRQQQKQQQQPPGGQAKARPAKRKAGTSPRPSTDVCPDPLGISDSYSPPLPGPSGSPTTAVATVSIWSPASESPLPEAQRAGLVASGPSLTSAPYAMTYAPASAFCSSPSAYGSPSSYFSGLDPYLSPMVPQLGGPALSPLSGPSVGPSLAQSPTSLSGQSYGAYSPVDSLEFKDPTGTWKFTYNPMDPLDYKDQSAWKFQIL

For the sequence CACTAT, the binding signal was 1.23 fold enrichment (6-mer frequency, TF over GST control) in the experiment with FLI1; 1.18 fold enrichment (6-mer frequency, TF over GST control) in the experiment with ELK1; 1.31 fold enrichment (6-mer frequency, TF over GST control) in the experiment with GABPA; 1.18 fold enrichment (6-mer frequency, TF over GST control) with ERG; 1.26 fold enrichment (6-mer frequency, TF over GST control) with ELF1; 1.16 fold enrichment (6-mer frequency, TF over GST control) with EHF. The binding signal with SPI1 was 1.25 fold enrichment (6-mer frequency, TF over GST control); with SPIB, 1.17 fold enrichment (6-mer frequency, TF over GST control); with ELK3, 1.24 fold enrichment (6-mer frequency, TF over GST control); in the experiment with FEV, 1.21 fold enrichment (6-mer frequency, TF over GST control); with ETV5, 1.2 fold enrichment (6-mer frequency, TF over GST control); with HSF1, 1.05 fold enrichment (6-mer frequency, TF over GST control). Further, the binding signal with SPIC is 1.2 fold enrichment (6-mer frequency, TF over GST control); with ELF4, 1.26 fold enrichment (6-mer frequency, TF over GST control); with ELK4, 1.25 fold enrichment (6-mer frequency, TF over GST control); in the experiment with ETV2, 1.09 fold enrichment (6-mer frequency, TF over GST control); in the experiment with ELF3, 1.32 fold enrichment (6-mer frequency, TF over GST control); in the experiment with CRX it was 1.05 fold enrichment (6-mer frequency, TF over GST control). Also, the binding signal with ETV1 is 1.14 fold enrichment (6-mer frequency, TF over GST control).
